High-throughput results (PubChem BioAssay)
GDH-TPI inh: inhibits GDH-TPI coupling enzymes, artifact for Mtb FBA screen | GDH-TPI coupled enzyme counterscreen, NADH absorbance | inhibition, % at 4.8 µM | hit rate 1.2% among 360,000 | AID 588335; in the data active means inhibition above about 30%;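 further: 0% = DMSO wells and 100% = wells lacking the enzyme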
BoNT-A LC inh2: inhibitors of Botulinum neurotoxin A light chain protease; multiplex microsphere protease substrate cleavage, flow cytometry; hit rate 0.17% among 360,000; inhibition, % at 10 µM; AID 588499; further: plate controls were buffer without enzyme for full effect and enzyme alone for no effect
BoNT F protease: inhibitors of Botulinum neurotoxin F light chain protease | Multiplex microsphere protease cleavage assay, flow cytometry | inhibition, % at 10 µM | hit rate 0.22% among 360,000; in the data active means inhibition above about 35%, passing the limit was not always enough; inconclusive means no clear call, values can overlap the other calls; further: plate controls were buffer without enzyme for full effect and enzyme alone for no effect
FBA Mtb inh: inhibitors of M. tuberculosis fructose-bisphosphate aldolase; purified M. tuberculosis FBA, fluorescence read-out; inhibition, % at 1 µM; hit rate 2.3% among 360,000; AID 588726; in the data active means inhibition above about 27%;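 further: 0% = vehicle and 100% = reference inhibitor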
Target sequence (P9WQA3 whole entry, looked up): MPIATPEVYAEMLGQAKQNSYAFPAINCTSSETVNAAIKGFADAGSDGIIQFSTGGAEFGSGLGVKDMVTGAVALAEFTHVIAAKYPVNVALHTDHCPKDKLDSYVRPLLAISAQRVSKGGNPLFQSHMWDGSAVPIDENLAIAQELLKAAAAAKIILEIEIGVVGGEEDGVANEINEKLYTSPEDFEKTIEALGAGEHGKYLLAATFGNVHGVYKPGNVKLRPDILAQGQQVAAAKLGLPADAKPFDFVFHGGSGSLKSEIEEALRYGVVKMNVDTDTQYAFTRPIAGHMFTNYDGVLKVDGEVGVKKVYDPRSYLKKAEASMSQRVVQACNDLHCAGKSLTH
Bead autofluor: flagged as autofluorescent in microsphere protease counterscreen | compound autofluorescence counterscreen, microsphere flow cytometry; hits give high values | fluorescence intensity (concentration not given with the values) | hit rate 3.1% among 360,000 | AID 624483; in the data active means fluorescence intensity above about 16000; inconclusive means no clear call, values can overlap the other calls
Anthrax LF inh2: inhibitors of Bacillus anthracis lethal factor protease; inhibition, % at 10 µM; multiplex microsphere protease cleavage assay, LF; P15917; hit rate 0.12% among 360,000; further: plate controls were buffer without enzyme for full effect and enzyme alone for no effect
The depositor's hits bear a star; ? = inconclusive; · = no result given; + = active, no number; ! = not confirmed by another sample. The list is not random: actives were taken first. Their share in the collection is about 6.7%. Unless noted, no stated cut-off is given here; in the data, active means inhibition above about 30%; inconclusive means no clear call, values can overlap the other calls; inactive means below that.

SMILES	GDH-TPI inh	BoNT-A LC inh2	BoNT F protease	FBA Mtb inh	Bead autofluor	Anthrax LF inh2
COc1ccccc1NC(=O)CNS(=O)(=O)c1ccccc1	2	?	-6	-2	21927*	1
CN(C)CCCNCCCNC(=O)c1ccncc1	5	1	0	0	21704*	-8
CC(C)CNC(=O)CSc1nc(-c2cccs2)cc(C(F)(F)F)n1	19	0	38*	2	3637	-7
Cc1ccc(NC(=O)c2cn(CCC#N)nc2-c2ccc3c(c2)OCCO3)c([N+](=O)[O-])c1	11	0	-3	1	2442	-2
O=C(CC1C(=O)NCCN1C(=O)Nc1ccccc1)Nc1ccc2c(c1)OCO2 (stereo not drawn)	11	0	1	-1	2326	-7
COC(=O)c1ccc(N=C(c2ccccc2)c2c(O)n(C)c(=O)n(C)c2=O)cc1	15	0	-10	3	6228	-8
Clc1ccc2nc(SCc3nnc(-c4ccccc4)o3)[nH]c2c1	2	?	-4	0	23021*	1
CC(=O)c1cccc(N(CC(=O)NC2CCCC2)C(=O)CNC(=O)c2cccs2)c1	-6	-4	-2	-1	3763	6
COc1ccc(N2CCN(C(=O)C(C)(C)Oc3ccc(Cl)cc3)CC2)cc1	-3	-1	-2	2	5495	-8
CC(=O)c1cccc(NC(=O)c2ccoc2C)c1	-1	-2	-5	4	3403	-1
CCOC(=O)c1cc(OC(=O)c2ccccc2Br)n(-c2ccccc2)n1	12	0	-6	-1	10633	-2
CC(NC(=O)OC(C)(C)C)C(=O)Oc1ccc2ccc(=O)oc2c1 (stereo not drawn)	5	0	-5	+	5711	-11
O=C(Cn1nc(-c2ccccc2)ccc1=O)Nc1ccc(N2CCN(C(=O)c3ccccc3)CC2)cc1	1	1	0	-2	22910*	-1
CCOC(=O)/C=C1\SCC(=O)N1CC(=O)c1ccc[nH]1	-10	2	5	2	21362*	2
Clc1cccc(Cl)c1CO/N=C/c1c(-c2ccccc2)nc2n1CCS2	16	?	-7	-3	23470*	-4
N#C/C(=N/Nc1ccccc1F)C(=N)N1CCOCC1	32*	?	26	-1	6545	3
COc1ccc(N2CCN(C(=O)C3CCN(S(=O)(=O)c4c(C)noc4/C=C/N(C)C)CC3)CC2)cc1	44*	2	-13	-1	5461	0
COc1ccc(N=Cc2c(O)ccc3ccccc23)cc1	2	1	-3	-3	4969	-2
CCOC(=O)C1CCCN(CCCc2ccccc2)C1 (stereo not drawn)	3	0	4	-1	23848*!	3
COc1ccc(NC(=O)c2cc3c(CO)cnc(C)c3oc2=Nc2cc(OC)cc(OC)c2)cc1	3	-1	?	0	3701	8
COc1ccc(CCNCc2ccccn2)cc1OC	4	-2	-3	0	16567*	-4
O=[N+]([O-])c1ccc(/C=N/n2c(C3CCCCC3)n[nH]c2=S)cc1	1	?	-2	-1	22651*	0
CCN(CC)S(=O)(=O)c1cccc(NC(=O)Nc2cccc(C(F)(F)F)c2)c1	-14	-6	-11	1	21515*	-4
CC1=C(C(=O)OCc2ccccc2)C(c2ccc(N3CCOCC3)cc2)NC(=O)N1 (stereo not drawn)	-2	0	-3	0	2897	4
O=C(Nc1ccncc1)C1CCN(S(=O)(=O)c2ccc(Cl)cc2)CC1	1	-8	-6	-1	6048	-1
SMILES	GDH-TPI inh	BoNT-A LC inh2	BoNT F protease	FBA Mtb inh	Bead autofluor	Anthrax LF inh2
CN(C)CCCN1C(=O)c2cccc3cccc(c23)C1=O	29	-1	9	34*	3724	0
Cc1cccc(C(=O)O/N=C2\CCSc3ccc(C)cc32)c1	-2	·	·	2	·	·
Cc1ccsc1/C=N/N1CCN(c2ccccn2)CC1	-5	1	?	-4	3611	24
COc1ccc(/C=C(/NC(=O)c2ccccc2)C(=O)N/N=C/c2sccc2C)cc1	52*	-1	-7	-1	2479	0
Cc1cc(C(=O)N/N=C/c2ccc(-c3ccccc3Cl)o2)n[nH]1	34*	0	-2	2	1970	-2
CC(C)CC(N)c1csc(Nc2ccc(C(=O)NCCCO)cn2)n1 (stereo not drawn)	34*	0	-8	2	3918	2
CCOC(=O)N(CC)c1ccc(C(O)(C(=O)OCC)C(F)(F)F)cc1 (stereo not drawn)	0	-1	-24	-4	4818	0
Cc1cc2cc(CCNC(=O)c3ccc(C)c([N+](=O)[O-])c3)c(=O)[nH]c2cc1C	17	1	16	0	2558	8
CCOC(=O)C1=C(C)C(c2ccc(OC)cc2)NC(=S)N1 (stereo not drawn)	-5	1	-3	4	8345	-1
Nc1nnc(CC(=O)N/N=C/c2ccc([N+](=O)[O-])cc2)s1	26	0	-6	-4	5934	1
COc1ccc(Oc2ccc(N/C=C3/CCCC3=O)cc2)cc1	25	-1	-8	-2	2570	-6
COC(=O)C(NC(=O)c1ccccc1)c1ccccc1 (stereo not drawn)	-6	-4	-5	-1	25637*	1
COc1ccc(-c2csc(N3C(=N)SCC3=O)n2)cc1	21	-1	-7	2	8083	-2
COc1ccc(CN(CCC#N)C(=S)NC(=O)c2ccccc2)cc1	8	0	0	7	2689	0
C(=N\n1cncn1)/c1ccc(N2CCOCC2)cc1	46*	0	1	-3	3182	8
O=C(c1cccc(C(F)(F)F)c1)N1CCCC1	1	?	-5	0	16789*	-3
O=C(CSc1nnc(-c2ccccc2O)o1)N1CCc2ccccc2C1	-12	?	-1	-3	20351*	1
O=C(Nn1c(O)c(C=C2N=c3ccccc3=N2)sc1=S)c1ccccc1	24	108*	65*	-10	7668	78*
NC(Cc1ccc(F)cc1)c1csc(Nc2ccc(C(=O)NCCCO)cn2)n1 (stereo not drawn)	10	0	-4	-1	3402	-4
Nc1cc(N)nc(SCC(=O)NCC2CCCO2)n1 (stereo not drawn)	-2	?	-1	-2	20538*	-1
CCS(=O)(=O)c1ccc2c(c1)NC(=O)C(CCO)O2 (stereo not drawn)	8	0	-1	-4	3818	-2
COc1cc2nc(SCc3ccc(F)cc3)n(Cc3cccs3)c(=N)c2cc1OC	-5	?	-3	-3	20501*	-1
COc1cc(Cl)cc(C2NC(=O)NC(C)=C2C(C)=O)c1OCC(=O)O (stereo not drawn)	5	-3	-4	2	16937*	-4
O=c1[nH]c(=S)c2c(n1-c1ccccc1)CCC2	35*	-1	-5	-2	12886	-3
